Results: ChEMBL document CHEMBL3988442, “University of Dundee, Small-Polar-MMV Screening Library” (2021)
For some of these results: Results with a measured potency or affinity are listed apart.

Columns and labels:
Design in all cases: scale not given: direction of the effect not stated beside the values
[1] = molecular target: Protein translocase subunit SecA (Escherichia coli (strain K12)) (UniProt P10408); assay: Assay to Identify E. coli SecA ATPase Inhibitors; format: functional; details: 30 µM
Protein translocase subunit SecA (Escherichia coli (strain K12)), sequence (P10408 whole entry): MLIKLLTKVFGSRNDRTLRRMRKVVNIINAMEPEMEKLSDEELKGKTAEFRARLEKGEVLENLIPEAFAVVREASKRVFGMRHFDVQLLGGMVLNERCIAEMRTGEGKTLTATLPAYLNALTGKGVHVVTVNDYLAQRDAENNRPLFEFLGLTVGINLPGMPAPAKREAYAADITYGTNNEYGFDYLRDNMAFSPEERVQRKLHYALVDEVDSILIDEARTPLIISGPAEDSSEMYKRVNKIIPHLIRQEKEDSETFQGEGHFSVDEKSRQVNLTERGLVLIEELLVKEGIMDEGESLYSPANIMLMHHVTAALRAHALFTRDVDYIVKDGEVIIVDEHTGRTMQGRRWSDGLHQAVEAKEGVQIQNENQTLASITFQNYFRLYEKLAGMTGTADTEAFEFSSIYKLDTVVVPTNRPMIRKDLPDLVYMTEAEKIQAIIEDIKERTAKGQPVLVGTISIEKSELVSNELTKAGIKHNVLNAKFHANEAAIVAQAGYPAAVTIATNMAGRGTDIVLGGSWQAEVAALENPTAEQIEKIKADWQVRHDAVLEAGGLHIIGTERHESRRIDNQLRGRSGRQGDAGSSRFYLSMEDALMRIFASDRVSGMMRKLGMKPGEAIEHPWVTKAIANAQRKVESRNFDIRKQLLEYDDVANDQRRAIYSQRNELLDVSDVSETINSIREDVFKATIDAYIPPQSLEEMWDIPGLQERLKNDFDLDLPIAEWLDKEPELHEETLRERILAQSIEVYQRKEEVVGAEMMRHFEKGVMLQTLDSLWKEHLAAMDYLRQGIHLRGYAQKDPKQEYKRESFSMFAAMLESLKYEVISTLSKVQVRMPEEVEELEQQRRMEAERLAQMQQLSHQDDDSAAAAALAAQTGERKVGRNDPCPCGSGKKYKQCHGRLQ

[2] = molecular target: T1, Ubiquitin-activating enzyme e1, putative (Leishmania donovani (strain BPK282A1)) (UniProt E9BSI1); assay: Leishmania donovani Ubiquitin Activating Enzyme (LdE1); format: functional; details: 30 µM
T1 sequence (whole entry): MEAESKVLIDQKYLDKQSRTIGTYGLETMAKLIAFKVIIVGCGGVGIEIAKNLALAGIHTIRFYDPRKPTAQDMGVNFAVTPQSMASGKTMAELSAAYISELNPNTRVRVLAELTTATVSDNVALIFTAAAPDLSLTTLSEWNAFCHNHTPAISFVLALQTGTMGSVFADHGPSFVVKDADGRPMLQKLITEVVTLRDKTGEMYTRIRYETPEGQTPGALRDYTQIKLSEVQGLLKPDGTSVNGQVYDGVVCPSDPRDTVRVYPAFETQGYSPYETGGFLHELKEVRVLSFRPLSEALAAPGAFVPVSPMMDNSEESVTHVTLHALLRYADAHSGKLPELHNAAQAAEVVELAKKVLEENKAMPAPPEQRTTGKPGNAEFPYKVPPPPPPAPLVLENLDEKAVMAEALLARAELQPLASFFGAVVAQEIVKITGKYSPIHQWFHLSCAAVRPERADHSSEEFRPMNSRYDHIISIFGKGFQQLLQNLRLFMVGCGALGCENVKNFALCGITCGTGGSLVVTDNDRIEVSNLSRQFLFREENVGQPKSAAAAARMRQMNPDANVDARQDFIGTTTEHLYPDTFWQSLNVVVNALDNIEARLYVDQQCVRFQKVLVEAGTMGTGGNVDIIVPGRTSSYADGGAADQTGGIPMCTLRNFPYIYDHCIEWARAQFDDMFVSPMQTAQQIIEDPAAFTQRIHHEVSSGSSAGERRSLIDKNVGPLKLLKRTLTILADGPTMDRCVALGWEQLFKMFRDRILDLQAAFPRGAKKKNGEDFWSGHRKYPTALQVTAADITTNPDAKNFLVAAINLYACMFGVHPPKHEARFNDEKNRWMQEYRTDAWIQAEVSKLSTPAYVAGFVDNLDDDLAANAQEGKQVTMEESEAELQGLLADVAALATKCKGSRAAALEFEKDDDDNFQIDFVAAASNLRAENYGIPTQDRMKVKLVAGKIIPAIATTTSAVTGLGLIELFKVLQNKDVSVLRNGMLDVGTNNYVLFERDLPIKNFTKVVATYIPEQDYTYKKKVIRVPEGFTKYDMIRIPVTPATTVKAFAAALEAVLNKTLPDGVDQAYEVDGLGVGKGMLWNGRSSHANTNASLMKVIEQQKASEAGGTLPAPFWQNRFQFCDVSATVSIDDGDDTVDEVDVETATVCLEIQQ

[3] = molecular target: AMP-activated protein kinase, AMPK (Homo sapiens) (UniProt P54646+O43741+P54619+Q9UGJ0+Q9Y478+Q13131+Q9UGI9); assay: AMP-dependent Kinase enzyme assay. An in vitro enzyme assay that detects ADP turnover that is directly proportional to AMPK activity. This uses naive AMPK that is activated during the assay with MK-8722; format: functional; details: 30 µM
[4] = molecular target: Sialic acid-binding Ig-like lectin 9 (Homo sapiens) (UniProt Q9Y336); assay: Hs-Siglec9 ALPHAscreen SOP 20170721; details: 10 µM
Sialic acid-binding Ig-like lectin 9 (Homo sapiens), sequence (Q9Y336 whole entry): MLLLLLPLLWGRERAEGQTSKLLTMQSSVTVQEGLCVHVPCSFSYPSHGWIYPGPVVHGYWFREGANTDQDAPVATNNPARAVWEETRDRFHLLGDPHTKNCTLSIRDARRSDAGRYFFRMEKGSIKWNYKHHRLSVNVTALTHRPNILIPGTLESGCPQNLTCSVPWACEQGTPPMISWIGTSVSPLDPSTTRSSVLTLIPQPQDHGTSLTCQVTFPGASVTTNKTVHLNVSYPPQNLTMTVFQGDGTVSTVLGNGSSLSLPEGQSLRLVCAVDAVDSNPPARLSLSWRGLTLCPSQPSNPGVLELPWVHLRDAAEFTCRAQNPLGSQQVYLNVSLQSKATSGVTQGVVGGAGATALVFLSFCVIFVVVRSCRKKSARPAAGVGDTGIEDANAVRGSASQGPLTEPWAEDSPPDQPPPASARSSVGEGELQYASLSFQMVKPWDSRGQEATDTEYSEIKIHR

Trypanosoma cruzi = assay: Trypanosoma cruzi phosphomannomutase and mannose-1-phosphate guanylyltransferase assay; format: functional; details: 10 µM
[5] = molecular target: T2, Arginase-2, mitochondrial (Homo sapiens) (UniProt P78540); assay: in vitro enzyme assay to detect the production of urea directly proportional to the activity of Arginase II; format: functional; details: 33.3 µM; also: in the data most compounds retested in dose-response had high values
T2 sequence (whole entry): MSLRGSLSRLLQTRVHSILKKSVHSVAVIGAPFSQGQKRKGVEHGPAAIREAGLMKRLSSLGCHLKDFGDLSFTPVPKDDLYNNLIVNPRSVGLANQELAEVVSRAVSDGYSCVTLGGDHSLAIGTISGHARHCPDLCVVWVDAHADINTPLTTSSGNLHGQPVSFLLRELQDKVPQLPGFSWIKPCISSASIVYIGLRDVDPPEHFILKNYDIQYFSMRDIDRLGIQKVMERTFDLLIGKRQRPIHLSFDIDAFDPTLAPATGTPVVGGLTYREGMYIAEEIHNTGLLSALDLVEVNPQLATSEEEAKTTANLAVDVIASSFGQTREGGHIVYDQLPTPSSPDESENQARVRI

[6] = molecular target: T3, Proteasome subunit beta (Trypanosoma cruzi) (UniProt O96673); assay: Trypanosoma cruzi proteasome chymotrypsin-like activity (TcProtChymo) assay.; also: in the data most compounds retested in dose-response had high values; format: functional; details: 9.37 µM
T3 sequence (whole entry): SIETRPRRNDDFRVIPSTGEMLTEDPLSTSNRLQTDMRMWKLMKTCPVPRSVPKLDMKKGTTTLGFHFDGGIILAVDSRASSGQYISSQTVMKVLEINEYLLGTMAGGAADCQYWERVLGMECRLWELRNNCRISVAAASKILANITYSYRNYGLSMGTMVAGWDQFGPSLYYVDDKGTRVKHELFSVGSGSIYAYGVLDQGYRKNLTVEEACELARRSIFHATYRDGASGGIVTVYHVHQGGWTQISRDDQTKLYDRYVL

Homo sapiens = organism: Homo sapiens; assay: To identify inhibition of the IFN signalling (Jak-Stat) pathway via expression of an eGFP reporter gene under the control of an IFN-stimulated response element (ISRE) containing MxA promoter.; format: functional; details: 30 µM
[7] = molecular target: T4, Tyrosyl-tRNA synthetase, putative (Trypanosoma cruzi (strain CL Brener)) (UniProt Q4DSP6); assay: Trypanosoma cruzi tyrosyl tRNA synthetase (TcYRS) _High Tyrosine SOP; format: functional; details: 30 µM; also: in the data most compounds retested in dose-response had high values
T4 sequence (whole entry): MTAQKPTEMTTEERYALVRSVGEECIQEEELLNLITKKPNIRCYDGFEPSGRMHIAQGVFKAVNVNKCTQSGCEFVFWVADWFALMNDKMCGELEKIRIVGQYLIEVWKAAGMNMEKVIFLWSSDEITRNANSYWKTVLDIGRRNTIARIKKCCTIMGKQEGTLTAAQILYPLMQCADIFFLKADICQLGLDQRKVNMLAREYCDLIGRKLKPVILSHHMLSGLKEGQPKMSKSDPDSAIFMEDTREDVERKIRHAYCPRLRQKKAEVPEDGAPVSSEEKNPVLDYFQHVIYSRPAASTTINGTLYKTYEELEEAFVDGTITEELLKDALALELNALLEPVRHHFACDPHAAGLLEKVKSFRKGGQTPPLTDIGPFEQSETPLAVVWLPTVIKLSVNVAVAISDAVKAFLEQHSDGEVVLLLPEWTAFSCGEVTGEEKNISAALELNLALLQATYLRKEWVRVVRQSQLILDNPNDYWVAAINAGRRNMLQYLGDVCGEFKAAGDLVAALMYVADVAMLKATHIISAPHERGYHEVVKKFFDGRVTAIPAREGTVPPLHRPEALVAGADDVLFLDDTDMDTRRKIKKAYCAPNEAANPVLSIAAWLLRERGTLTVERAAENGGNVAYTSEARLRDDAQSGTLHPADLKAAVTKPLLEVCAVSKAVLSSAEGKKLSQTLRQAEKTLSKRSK

[8] = molecular target: T4, Tyrosyl-tRNA synthetase, putative (Trypanosoma cruzi (strain CL Brener)); assay: Trypanosoma cruzi tyrosyl tRNA synthetase (TcYRS) SOP; format: functional; details: 30 µM
[9] = molecular target: Chromo domain-containing protein 1 (Saccharomyces cerevisiae (strain ATCC 204508 / S288c) (Baker's yeast)) (UniProt P32657); assay: ScCHD-1 Enzyme Inhibition Assay; format: functional; details: 30 µM; also: in the data most compounds retested in dose-response had high values
Chromo domain-containing protein 1 (Saccharomyces cerevisiae (strain ATCC 204508 / S288c) (Baker's yeast)), sequence (P32657 whole entry, the tested form may be a part): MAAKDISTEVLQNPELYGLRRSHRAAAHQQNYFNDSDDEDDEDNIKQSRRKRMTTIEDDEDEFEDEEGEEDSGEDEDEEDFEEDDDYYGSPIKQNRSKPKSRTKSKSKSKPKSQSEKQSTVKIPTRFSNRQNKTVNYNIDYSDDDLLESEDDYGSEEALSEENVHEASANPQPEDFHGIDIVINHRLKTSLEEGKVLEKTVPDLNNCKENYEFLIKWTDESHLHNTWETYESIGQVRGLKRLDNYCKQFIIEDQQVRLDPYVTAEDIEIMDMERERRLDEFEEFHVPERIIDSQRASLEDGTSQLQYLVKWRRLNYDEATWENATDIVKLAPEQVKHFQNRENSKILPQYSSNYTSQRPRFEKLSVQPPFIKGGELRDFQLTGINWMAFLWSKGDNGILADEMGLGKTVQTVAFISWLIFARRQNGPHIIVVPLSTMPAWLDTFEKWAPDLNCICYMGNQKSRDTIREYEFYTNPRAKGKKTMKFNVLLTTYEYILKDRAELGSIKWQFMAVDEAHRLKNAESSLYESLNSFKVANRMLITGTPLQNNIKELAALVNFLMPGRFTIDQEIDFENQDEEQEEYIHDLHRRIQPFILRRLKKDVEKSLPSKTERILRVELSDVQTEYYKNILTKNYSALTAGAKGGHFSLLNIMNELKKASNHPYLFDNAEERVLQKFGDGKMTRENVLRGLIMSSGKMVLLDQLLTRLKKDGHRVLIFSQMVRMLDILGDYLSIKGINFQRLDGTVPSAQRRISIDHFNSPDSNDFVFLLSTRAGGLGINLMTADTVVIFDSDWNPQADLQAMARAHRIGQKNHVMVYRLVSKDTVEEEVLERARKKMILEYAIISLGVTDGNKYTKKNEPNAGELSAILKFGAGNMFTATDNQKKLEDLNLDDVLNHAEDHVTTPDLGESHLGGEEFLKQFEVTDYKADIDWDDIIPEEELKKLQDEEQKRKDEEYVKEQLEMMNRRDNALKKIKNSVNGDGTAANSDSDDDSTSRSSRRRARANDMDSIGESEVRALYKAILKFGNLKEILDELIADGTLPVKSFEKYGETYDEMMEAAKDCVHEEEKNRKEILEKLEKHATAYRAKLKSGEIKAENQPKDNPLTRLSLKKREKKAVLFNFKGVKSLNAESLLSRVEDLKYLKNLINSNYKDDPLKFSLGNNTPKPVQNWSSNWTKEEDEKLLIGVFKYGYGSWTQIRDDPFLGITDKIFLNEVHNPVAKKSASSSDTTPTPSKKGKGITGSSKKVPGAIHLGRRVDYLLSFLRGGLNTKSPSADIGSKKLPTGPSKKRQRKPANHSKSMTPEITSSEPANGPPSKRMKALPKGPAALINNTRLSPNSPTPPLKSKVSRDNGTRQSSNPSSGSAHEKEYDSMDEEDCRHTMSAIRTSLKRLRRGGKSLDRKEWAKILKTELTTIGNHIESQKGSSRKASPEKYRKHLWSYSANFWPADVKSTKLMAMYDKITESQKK

Row | SMILES | Percent Effect [1] [%] | Percent Effect [2] [%] | Percent Effect [3] [%] | Percent Effect [4] [%] | Percent Effect (Trypanosoma cruzi) [%] | Percent Effect [5] [%] | Percent Effect [6] [%] | Percent Effect (Homo sapiens) [%] | Percent Effect [7] [%] | Percent Effect [8] [%] | Percent Effect [9] [%]
1 | c1ccc(-c2nnn3c2COC(CNCC2CCOCC2)C3)cc1 (stereo unspecified) | -4.05 | 8 | 10.9 | 4.62 | -0.984 | -1.63 | 0.0881 | 12.3 | 7.45 | 19.2 | -2.25
2 | CCc1cc(NC2CCN(S(C)(=O)=O)CC2)n2nc(C)c(C)c2n1 | 0.159 | 4.17 | 4.89 | -1.11 | -4.37 | -2.21 | 22.6 | 5.75 | -10.5 | 2.56 | -1.42
3 | COc1ccc(NC(=O)CNc2cccc3c2CCCC3)c(OC)c1 | -6.64 | -2.7 | -0.0771 | 0.268 | -5.57 | -3.23 | 6.95 | -3.03 | -6.45 | -11.1 | -3.27
4 | Cc1ccc(N2CCCC(NCc3cscn3)C2)nn1 (stereo unspecified) | -1.67 | 13.5 | -43.1 | -1.8 | -1.04 | 18.4 | 11.3 | 3.87 | 12.3 | 23.5 | -5.79
5 | Cc1nn(C)c2c(=O)n(CC(=O)Nc3cc(Cl)cc(Cl)c3)nnc12 | 0.37 | 12 | 0.0353 | 1.72 | -6.29 | -1.58 | 19.6 | 12.4 | 2.12 | 10.3 | -8.24
6 | O=C1N(c2ccc(F)cc2)Cc2nc(=O)n(Cc3cccc(Cl)c3)n21 | 0.397 | -4 | 8.75 | 4.81 | -5.11 | -3.35 | 5.36 | -6.59 | -5.29 | -2.56 | -4.31
7 | Cc1cccc(C2(CNC(=O)CCNS(C)(=O)=O)CCCC2)c1 | -6.74 | 15.2 | -3.25 | 11.3 | 4.44 | -11 | 6.31 | -4.41 | 5.42 | 8.86 | -5.61
8 | CN(CCCC#N)C1CCCN(Cc2noc(C3CC3)n2)C1 (stereo unspecified) | -1.64 | 15.3 | -17 | 7.77 | 0.68 | 5.74 | 12.8 | -4.02 | 4.21 | 7.69 | -5.25
9 | Cc1noc(C)c1CNC(=O)c1ccc(NC2CC2)nc1 | -5.61 | 5.26 | -12.2 | 12.7 | 7.94 | -2.52 | -0.0846 | 3.38 | 7.39 | 25.9 | -5.7
10 | COCc1cnc2n1CCN(Cc1cccnc1)C2C (stereo unspecified) | -1.07 | 8 | 0.686 | 6.43 | 3.28 | -50.4 | -0.171 | -15.6 | 2.08 | 5 | -2.32
11 | COCC(=O)N(C)Cc1cccc(Cl)c1 | -4 | 10.5 | -1.75 | -3.18 | 4.19 | 0 | 2.78 | 4.21 | 1.06 | 13 | -4.61
